Article PMC4336329 (PLoS ONE, 2015)
The campaign covered roughly 310,000 compounds. About 14,000 (4.5%) showed an effect of 50% or more. The effect is printed as a negative number. Many of the other results were omitted from the sample, so strong results are more common in it than they were.

What follows are compounds tested against human ether-à-go-go-related gene (hERG) potassium channel (human, UniProt Q12809) (assay: primary screen, population patch clamp on CHO cells stably expressing hERG; higher = less effect of the substance).
human ether-à-go-go-related gene (hERG) potassium channel, sequence (Q12809 whole entry, looked up): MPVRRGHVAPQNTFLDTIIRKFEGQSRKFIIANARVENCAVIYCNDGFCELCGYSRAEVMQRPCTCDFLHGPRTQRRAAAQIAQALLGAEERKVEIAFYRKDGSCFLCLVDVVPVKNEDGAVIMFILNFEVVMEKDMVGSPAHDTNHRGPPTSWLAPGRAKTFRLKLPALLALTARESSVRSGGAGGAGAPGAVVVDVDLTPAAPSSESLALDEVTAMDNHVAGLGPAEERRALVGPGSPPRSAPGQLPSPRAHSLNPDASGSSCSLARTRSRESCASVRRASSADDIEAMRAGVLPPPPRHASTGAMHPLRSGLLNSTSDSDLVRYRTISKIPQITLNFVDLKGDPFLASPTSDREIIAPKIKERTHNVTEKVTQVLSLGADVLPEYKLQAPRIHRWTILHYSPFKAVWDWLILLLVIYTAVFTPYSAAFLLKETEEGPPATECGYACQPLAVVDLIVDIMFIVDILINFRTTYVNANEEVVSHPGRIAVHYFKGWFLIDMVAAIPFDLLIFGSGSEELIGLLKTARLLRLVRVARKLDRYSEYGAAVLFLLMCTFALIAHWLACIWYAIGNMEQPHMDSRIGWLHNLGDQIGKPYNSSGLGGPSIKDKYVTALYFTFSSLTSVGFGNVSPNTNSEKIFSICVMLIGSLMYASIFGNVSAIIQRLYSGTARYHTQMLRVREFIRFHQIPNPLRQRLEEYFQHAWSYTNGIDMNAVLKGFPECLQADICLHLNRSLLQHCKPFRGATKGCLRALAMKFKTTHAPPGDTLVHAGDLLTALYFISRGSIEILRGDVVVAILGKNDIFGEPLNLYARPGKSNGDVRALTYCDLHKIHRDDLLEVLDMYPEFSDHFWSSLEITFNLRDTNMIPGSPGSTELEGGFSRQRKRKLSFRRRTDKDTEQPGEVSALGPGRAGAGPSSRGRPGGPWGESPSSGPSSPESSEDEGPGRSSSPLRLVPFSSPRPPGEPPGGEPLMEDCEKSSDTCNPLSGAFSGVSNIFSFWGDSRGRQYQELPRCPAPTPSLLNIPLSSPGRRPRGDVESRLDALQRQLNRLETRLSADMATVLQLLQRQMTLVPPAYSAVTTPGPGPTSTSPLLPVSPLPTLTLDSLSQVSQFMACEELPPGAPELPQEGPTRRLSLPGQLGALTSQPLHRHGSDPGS
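Also: peak tail current of the secondary pulse compared with the same well before compound.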

SMILES	hERG current change (%, negative = inhibition) at 10uM [%]
CCCSc1cc(=O)n(-c2ccccc2)nc1C(=O)O	15.7
O=C(CNC(=O)c1sc2ccccc2c1Cl)NC1CC1	3.65
CN1CCN(C(=O)/C(=C/c2ccco2)NC(=O)c2ccccc2)CC1	-67.6
CC1CCCN(C/C=C/c2ccccc2[N+](=O)[O-])C1 (stereo not shown)	-23.1
Cc1cccc(NC(=O)CSc2nnc(-c3ccco3)c(-c3ccco3)n2)c1C	-66.4
Cc1cc(C)c[n+](CC(=O)c2c(C)cc(C)c([N+](=O)[O-])c2C)c1.[Br-]	-68.6
O=C(NCc1ccccc1)c1cc(-c2ccncc2)nc2ccccc12	-34
Cc1ccc(NC(=O)CCN2CCC(Cc3ccccc3)CC2)cc1	-75.1
Cc1ccc(C(=O)NCc2ccccc2F)cc1S(=O)(=O)N1CCCC1	4.12
O=C(COC(=O)C1(c2ccc(F)cc2)CCCC1)NCc1ccco1	-2.02
O=C(COc1ccccc1)Nc1nc2cc3c(cc2s1)OCCO3	7.49
Cc1cc(C)c2cc(CN(CCO)C(=O)Nc3ccc(Cl)cc3)c(=O)[nH]c2c1	-1.76
O=C(/C=C/c1cccc([N+](=O)[O-])c1)Nn1c(-c2ccccc2F)nc2ccccc2c1=O	-23.1
Cc1ccc(NS(=O)(=O)c2ccc(NC(=O)N3CCCCC3)cc2)cc1	8.78
CCn1c(COc2ccccc2C)nnc1SCC(=O)OC	-9.68
CCCOc1cccc(C(=O)Nc2cccc(NC(=O)c3ccco3)c2)c1	-21.8
O=C(Nc1cccnc1)C1CCCN(c2ncnc3c2nc2n3CCCCC2)C1 (stereo not shown)	-36
CCOc1ccc(-n2c(-c3ccccc3)c[nH]c2=S)cc1	20.6
COc1ccccc1-c1sc2cc3c(cc2c1C#Cc1ccccn1)OCO3	8.78
O=C(O)c1ccc(/C=C2\SC(=S)N(NC(=O)c3ccccc3[N+](=O)[O-])C2=O)cc1	12.4
O=C(c1ccccc1-c1nc(-c2ccc(F)cc2)no1)N1CCCC1	-30.8
O=C(CCCc1c[nH]c2ccccc12)N[C@@H](Cc1c[nH]c2ccccc12)C(=O)O	18.9

SMILES	hERG current change (%, negative = inhibition) at 10uM [%]
O=C(CN1CCN(c2cccc(Cl)c2)CC1)NCc1ccccc1	-15.5
O=C(Cc1ccccc1)N/N=C/C=C/c1ccccc1[N+](=O)[O-]	1.71
O=C1CN(C(=O)COC(=O)CNC(=O)c2ccc(Cl)cc2)c2ccccc2N1	-6.75
Cc1c(/C=C/C(=O)c2cccs2)cnn1C	-0.723
CC(C)c1ccc(O)c(NC(=O)c2cccnc2)c1	6.07
CN(C)CCNc1nc(S(=O)(=O)c2ccccc2)c(Cl)s1	-56.2
COc1ccc(N2CCN(CC(O)COc3ccc(C)cc3C)CC2)cc1.Cl (stereo not shown)	-67.8
Cc1cc(C)cc(N(CC(=O)NCc2ccc(F)cc2)C(=O)CCC(=O)Nc2ccccn2)c1	18.7
CCN(CC)CC(O)Cn1c(-c2ccccc2Cl)nc2ccccc21 (stereo not shown)	-25.2
COCCN(CCOC)C(=O)c1cc2sc3ccccc3c2s1	-70.6
CCOc1ccc(NC(=O)NC(C)c2ccc3c(c2)OCO3)cc1 (stereo not shown)	21.3
O=C(c1ccc(Br)cc1)N1CCC(C(=O)N2CCN(c3ccccc3)CC2)CC1	-68.5
O=C(Cn1cc2c(n1)CCCCC2)NC1CCN(Cc2ccccc2)CC1	-58.5
Cc1ccc(N(CC(O)COCc2ccco2)S(=O)(=O)c2ccc(C)cc2)cc1 (stereo not shown)	-11.1
COc1ccc(N(CC(=O)Nc2ccc(F)c(F)c2)S(=O)(=O)c2c(C)[nH]c(=O)[nH]c2=O)cc1	19.9
O=C(N[C@H]1CCC(=O)N(CCSc2ccc(Br)cc2)CC1)OCc1ccccc1	-29.2
Cc1ccc(C(=O)N/C(=C/c2ccccc2)C(=O)NCc2ccncc2)cc1	-65.2
COc1ccc(OCc2cc(C(=O)NC(C)Cc3cccnc3)no2)c(Cl)c1 (stereo not shown)	-36.3
Cc1ccc(C2=NN(C(=O)c3ccccc3F)C(c3ccccc3F)C2)cc1 (stereo not shown)	19
CCCN(CC1CC1)C(=O)COc1ccccc1C(=O)NCc1ccccc1	-56
CC(C)(C)c1ccc(OCCC(=O)OCC(=O)NC(=O)NC2CCCC2)cc1	10.7
Cc1nc2nc(SCC(=O)Nc3cccc(F)c3)[nH]c2cc1Br	23.2

SMILES	hERG current change (%, negative = inhibition) at 10uM [%]
CCOC(=O)C1(Cc2ccccc2)CCN(Cc2nccn2CC)CC1	-20
OCC#CC[N+]1(CC#Cc2ccccc2)CCCC1.[Br-]	14.5
Cc1ccc(CNC(=O)CCC(=O)N2CC(C)Oc3ccccc32)cc1 (stereo not shown)	-28
Cc1ccc(Cl)cc1N1CCN(CCN)CC1	-0.374
O=C(C[n+]1cccc(O)c1)NCc1ccc(Cl)cc1.[Cl-]	24.2
CC(=O)Oc1ccc(NC(=O)Cc2ccccc2)cc1	24.9
O=C(CN1CCN(S(=O)(=O)c2ccccc2)CC1)Nc1ccc(Cl)c([N+](=O)[O-])c1	-65
O=C(Cn1cnnn1)NCCc1ccc(Cl)cc1Cl	-19.6
CC1CN(C)C(C)C/C1=N\Oc1ccc([N+](=O)[O-])cc1.Cl (stereo not shown)	-78.6
Cc1ccsc1C(=O)C1CCCN(Cc2cnn(C(C)C)c2)C1 (stereo not shown)	-56.4
Cc1onc(-c2ccccc2)c1C(=O)NNC(=S)NC(=O)/C=C/c1ccccc1	16.2
CCCCOc1ccc(C(=O)Nc2ccc(N3CCN(C)CC3)cc2)cc1	-10.2
COc1cccc(-n2c(=S)sc3c(=O)n(-c4ccccc4C)c(SCC(=O)O)nc32)c1	16.5
COCCCN1C(=O)/C(=C\c2cccs2)C(C(=O)OC)=C1C	-31.9
COc1ccc(NC(=S)N2CCC(Cc3ccccc3)CC2)cc1OC	-45.3
COc1ccc(/C=N/NC(=O)c2ccncc2)cc1CN1CCOCC1	3.71
COc1ccc(-c2nc(NC(=O)CCNC(=O)c3ccco3)sc2C)cc1	-11.1
O=C(c1cc([N+](=O)[O-])cc([N+](=O)[O-])c1)N1CCN(Cc2ccc3c(c2)OCO3)CC1	-58.2
COCCn1c(SCC(=O)Nc2cccc(C)n2)nnc1-c1ccco1	-11.5
CCOP(=O)(OCC)c1nc(-c2cccc3ccccc23)oc1NCc1ccccc1	10.2
CCCCN1C[C@H](Cc2ccccc2)[C@@H](CC(=O)Nc2ccccc2)C1=O	-25.4
O=C(COC(=O)C1CC(=O)N(Cc2ccccc2)C1)Nc1ccc(Cl)cc1F (stereo not shown)	48

SMILES	hERG current change (%, negative = inhibition) at 10uM [%]
CCCCCc1nnc(NC(=O)c2cccc(S(=O)(=O)N3CCOCC3)c2)s1	-41.8
O=C1CC(NNc2nc3ccccc3s2)C(=O)N1c1ccc(F)cc1 (stereo not shown)	3.25
CCCCCCCCCC(=O)N[C@H](CN1CCOCC1)[C@H](O)c1ccccc1.Cl	-16.6
COc1ccc(/C=C(\C#N)C(=O)NCc2ccccc2)cc1	19.4
CC(Oc1ccc(-c2ccccc2)c(F)c1)c1ccn(S(=O)(=O)c2ccc(Br)cc2)n1 (stereo not shown)	7.43
CCOc1ccc(C(=O)NC2CC3CCCC(C2)N3Cc2ccccc2)cc1 (stereo not shown)	-57.5
O=C(CN1CCN(c2ccc(Cl)cc2)CC1)NCc1ccccc1	-51.3
O=C(COc1ccccc1)N1CCN(CCN2C(=O)c3cccc4cccc(c34)C2=O)CC1	-8.43
CC(=O)OCC(=O)[C@@]1(OC(C)=O)[C@@H](C)C[C@H]2[C@@H]3C[C@H](F)C4=CC(=O)C=C[C@]4(C)[C@@]3(F)[C@@H](O)C[C@@]21C	-15.1
Cc1nc(=O)c(-c2ccccc2)c(C)n1-c1ccc(O)cc1	9.6
Cc1cc2nc(CO)[nH]c2cc1C	14.9
CN1CCC(NC(=O)NC2CCCCC2)CC1	11.9
O=C(NCCN1CCOCC1)C1CCN(Cc2ccccc2O)CC1	19.2
COc1ccc(NC(=O)N2C[C@@H]3C[C@@H](C2)c2cccc(=O)n2C3)cc1	7.74
Nc1nc(Cl)cc(Sc2ccc(F)cc2)n1	7.51
CCOC(=O)C1(Cc2ccccc2Cl)CCN(C(=O)CCn2ccnc2C)CC1	-52.6
COc1ccc(C(=O)N/N=C/c2c(CO)cnc(C)c2O)cc1	-1.9
O=C(N/N=C(\c1ccccc1)c1ccccn1)c1cccc([N+](=O)[O-])c1	-65.6
CC(NC(=O)COC(=O)c1ccc(N(C)C)cc1)c1ccccc1 (stereo not shown)	3.44
